Shown are actives, neighbours in structure and some others; about 5.4% of the full set was active somewhere.
rCAG RNA binder: r(CAG) repeat RNA binding; 370,000 tested, 1.3% active; AID 651821; inhibition, % at 3 µM; TO-PRO-1 dye displacement fluorescence;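 active = inhibition above the plate cutoff, the mean of all test compounds on that plate plus 3 SD, cut at about 35% in these data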;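 note: 0% = DMSO alone and 100% = 100 µM mitoxantrone as full dye displacement; higher means more dye released from RNA so lower well fluorescence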
APOBEC3A inh: inhibitors of human APOBEC3A DNA deaminase; P31941; 330,000 tested, 0.41% active; recombinant A3A, FAM/TAMRA ssDNA deamination fluorescence; inhibition, % at 20 µM;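 active = at least 40% inhibition at 20 µM here, with at most 30% in a related deaminase screen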;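 note: plate controls were A3A with DMSO for no effect and wells lacking A3A enzyme for full effect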
Target sequence (P31941 whole entry, looked up): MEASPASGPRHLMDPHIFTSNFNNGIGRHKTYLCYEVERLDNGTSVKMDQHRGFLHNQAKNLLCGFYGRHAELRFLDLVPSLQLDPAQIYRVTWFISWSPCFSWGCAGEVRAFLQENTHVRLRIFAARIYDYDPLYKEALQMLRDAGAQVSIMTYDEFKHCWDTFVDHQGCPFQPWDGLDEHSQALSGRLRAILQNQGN
PHOSPHO1 block: PHOSPHO1 (human) inhibition; inhibition, % at 13.3 µM; AID 1565; recombinant PHOSPHO1, absorbance phosphatase assay; 290,000 tested, 1.1% active; in the data active = inhibition above about 60%
Target sequence (Q8TCT1 whole entry, looked up): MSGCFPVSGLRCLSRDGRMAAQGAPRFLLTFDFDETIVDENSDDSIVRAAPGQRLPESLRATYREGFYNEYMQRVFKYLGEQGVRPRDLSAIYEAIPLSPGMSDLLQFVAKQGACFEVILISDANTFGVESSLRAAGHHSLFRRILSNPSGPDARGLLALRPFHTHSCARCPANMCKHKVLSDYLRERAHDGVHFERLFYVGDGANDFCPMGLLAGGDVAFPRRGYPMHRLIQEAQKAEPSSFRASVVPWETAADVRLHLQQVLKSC
aDG glyco up: alpha-DG glycosylation activation; Pro5-aDG cells, alpha-DG glycosylation AlphaScreen (IIH6); 0% Pro5, 100% B10-LARGE cell signal; activation, % at 10 µM; 360,000 tested, 0.22% active;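 active = activation of at least 8% versus controls, or a plate z-score of at least 8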;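 note: Pro5 are CHO cells carrying HIG-tagged alpha-DG that lacks glycosylation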
A3G deaminase: inhibitors of human APOBEC3G DNA deaminase; 330,000 tested, 0.28% active; Q9HC16; inhibition, % at 20 µM; recombinant A3G, ssDNA deamination FAM/TAMRA fluorescence;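 active = inhibition of at least 40% at 20 µM, with no more than 30% in the related APOBEC3A deaminase screen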;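 note: plate controls were DMSO wells with A3G for no effect and wells lacking A3G enzyme for full effect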
ALR inh: human ALR oxidase inhibition via reduced H2O2. purified ALR, DTT oxidation, H2O2 HRP-luminol luminescence. P55789. 290,000 tested, 3.8% active. inhibition, % (test concentration not listed);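 active = mean replicate inhibition above about 79%, with every replicate also reaching it, limit read from the data; inconclusive = only one of the two criteria met; inactive = mean below limit and not every replicate reaching it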
Numbers without * were called inactive; ? = inconclusive; . = no result given.

SMILES | rCAG RNA binder | APOBEC3A inh | PHOSPHO1 block | aDG glyco up | A3G deaminase | ALR inh
CCN1/C(=C\C=C(C(C)=O)C(C)=O)Sc2ccccc21 | -68 | -2 | 6 | 0 | -5 | 99*
COC(=O)[C@]12C[C@H](CC(=O)NCC34CC5CC(CC(C5)C3)C4)C(=O)N(Cc3ccc(Cl)cc3Cl)C1=C[C@H](C1CCCC1)O[C@@H]2C | 9 | . | . | . | . | .
COC(=O)c1ccc(Cn2ccc3ccc(-c4ccc5ccn(C(=O)c6ccccc6)c5c4)cc32)cc1 | 13 | . | . | . | . | .
COc1ccc(CCC(C)Nc2ccc(F)c(F)c2)cc1 (configuration not stated) | 1 | -4 | 6 | 0 | -7 | 39
CN(C)/C=N/c1sc2c(c1C#N)CCC2 | -5 | -1 | 17 | 0 | 0 | 87*
Oc1ccccc1-c1ccn[nH]1 | 1 | 0 | . | 0 | -8 | 11
COc1cc(/C=N/NC(=O)c2ccc3c(c2)OCO3)ccc1O | -1 | -1 | 43 | 0 | -5 | 99*
COc1ccc(OC(=O)COc2ccc(C)cc2)cc1 | 0 | -1 | 34 | 0 | -3 | 6
O=C(Nc1cccc2ccccc12)c1ccc2sc([C@H]3C[C@H](O)[C@@H](CO)O3)nc2c1 | 3 | . | . | 0 | . | .
CC(C)(C)C(=O)c1c(N)[nH]c(C(=O)c2ccccc2)c1-c1ccccc1 | 0 | . | . | . | . | .
COC(=O)C1CN(C2CC2)CCS(=O)(=O)N1Cc1cn(Cc2ccc(C)cc2)nn1 (configuration not stated) | 3 | . | . | . | . | .
Cc1ccc(S(=O)(=O)NNC(=S)Nc2ccccc2)cc1 | 0 | -6 | 35 | 1 | -2 | 99*
c1cncc(Nc2nc(-c3cccs3)cs2)c1 | . | -1 | 2 | 0 | -8 | 96*
COC(=O)c1cc(O)c(O)c(O)c1 | 2 | -1 | -4 | 0 | 25 | 96*
c1cc(C2OCCN2CC2COC3(CCCC3)O2)ccn1 (configuration not stated) | 0 | -2 | -30 | 0 | -5 | -26
COc1ccccc1N1CC(C(=O)Nc2nnc(SCc3cccnc3)s2)CC1=O (configuration not stated) | 2 | 0 | 34 | 0 | -6 | 88*
Cc1oc(-c2ccc(Cl)cc2)nc1CN1CCC(C(=O)NCCCN2CCOCC2)CC1 | -7 | -2 | 23 | 0 | -2 | -8
CCNC(=O)CCS(=O)(=O)c1ccc2ccccc2c1 | 2 | 0 | 6 | 0 | -10 | 99*
Cc1cc2c(nc1C)CCCN2S(=O)(=O)c1ccccc1 | 0 | . | . | . | . | .
O=C(CSc1nnc(-c2ccco2)n1-c1ccc(Cl)cc1)Nc1cccc2ccccc12 | 12 | . | . | . | . | .
Nc1cccc(-c2csc(-n3ncc(C(=O)O)c3C(F)(F)F)n2)c1 | 3 | 3 | . | 0 | -3 | 99*
COc1ccc(C(C)=O)cc1CSC(=N)N | 2 | 2 | 37 | 0 | -5 | 99*
CCn1cc(Br)c(C(=O)N2CCN(c3ccccc3)CC2)n1 | -7 | -2 | -7 | 0 | 0 | 75
COc1cccc(N2CCN(c3ccc4nnc(CCC(=O)Nc5cccc(C(C)=O)c5)n4n3)CC2)c1 | 0 | -3 | 53 | 0 | -2 | -1
CCN(CC)c1ccc(/C=N/NC(=O)c2ccc3c(c2)OCCO3)cc1 | -2 | -3 | . | 0 | -3 | .
SMILES | rCAG RNA binder | APOBEC3A inh | PHOSPHO1 block | aDG glyco up | A3G deaminase | ALR inh
Cc1cc(=O)[nH]c(S/C=C/c2ccccc2)n1 | 4 | -1 | 7 | 0 | -7 | 98*
Cc1ccc(NC2CCCN(C(=O)CCn3nccc3C)C2)cc1C (configuration not stated) | -10 | -2 | -1 | 0 | 17 | 99*
CCOC(=O)[C@]12CCCCC/C=C\1N(CCc1ccc(Cl)cc1)C(=O)[C@H]2CC(=O)N1CCOCC1 | 0 | . | . | . | . | .
CCOc1cc(CNS(=O)(=O)c2ccc3c(c2)CC(=O)N3C)cc(OCC)c1OCC | 5 | -1 | 65* | 0 | -3 | 3
COC(=O)[C@H](C(C)C)N(CCc1cn(CC2CCCCC2)nn1)S(=O)(=O)c1ccc(F)cc1Br | 0 | . | . | . | . | .
O=C(OC12CCCN(C1)/C(=C/c1ccc(Cl)cc1)C2)c1ccco1 (configuration not stated) | 7 | . | . | . | . | .
C/C(=N\Nc1nc(C)cc(C)n1)c1ccc(N2CCOCC2)cc1 | -1 | -1 | -33 | 3 | -1 | 99*
CCC(CO)[n+]1c(C)cc(/C=C2\Sc3ccccc3N2Cc2ccccc2)cc1C (configuration not stated) | -54 | . | -10 | 0 | . | 98*
O=C(Oc1coc(CSc2nnc(NC(=O)C3CC3)s2)cc1=O)c1c(F)cccc1F | 8 | 18 | 24 | 0 | 8 | 97*
CSc1nc2c(cc1C#N)CCC2 | 1 | -1 | 6 | 0 | -5 | -10
CS(=O)(=O)C1=NSC2=NC(=O)/C(=C\c3ccc(OS(=O)(=O)c4ccccc4)cc3)C(=N)N21 | 30 | -1 | 28 | 0 | -2 | 65
CN1/C(=C/C=C(C#N)C#N)C=Cc2ccccc21 | -1 | -1 | 7 | 0 | 0 | 3
Cc1cc(NC(=O)CSc2ccc(F)cc2)no1 | -2 | 0 | 6 | 0 | -1 | .
Cc1cc(Cl)ccc1OCc1nnc(-c2ccccc2C)o1 | 2 | 0 | . | 0 | -3 | .
CN(C)c1ccc(/C=N/NC(=O)c2ccc3c(c2)OCCO3)cc1 | -3 | -4 | 43 | 0 | -6 | 98*
O=[N+]([O-])c1ccc(Nc2ccccc2O)c2nonc12 | -4 | 1 | 8 | 0 | 19 | 99*
COc1ccc(N2CCN(C(=O)CNC(=O)Cc3ccccc3)CC2)cc1 | -9 | -3 | . | 1 | -5 | 79*
Cc1ccc2nc(N3CCN(c4ccccc4)CC3)c(C=O)c(=O)n2c1 | -5 | -4 | 21 | 0 | 27 | 1
O=C(NCCc1ccccc1F)c1ccc2c(c1)ncn2C1CCCCC1 | 1 | . | . | . | . | .
Cc1ccc(CSCCNC(=O)c2ccc(C)cc2)cc1 | -4 | 1 | 62* | 0 | -6 | -5
CCOC(=O)[C@]12CCCC=C1N(CCCOC)C(=O)[C@@H]2CC(=O)N1CCN(C(=O)c2ccco2)CC1 | 0 | . | . | . | . | .
C=CCN1C(=O)c2n[nH]c(COC)c2C1c1ccc(C)cc1 (configuration not stated) | -1 | . | . | . | . | .
O=C(NC(=S)Nc1ccc(N2CCCC2)cc1)c1ccccc1[N+](=O)[O-] | 9 | 0 | 15 | -1 | -2 | -2
CCOCCOC(=O)c1[nH]c2c(c1C)C(=O)CC(c1cccs1)C2 (configuration not stated) | -1 | 5 | -4 | 0 | -4 | -28
CCCN(CC(=O)Nc1cc(Cl)ccc1Cl)C(=O)/C=C/c1cc(OC)ccc1OC | 4 | -1 | . | 0 | -1 | 2
COc1cc(/C=C2\CCCc3c2nc2ccccc2c3C(=O)O)cc(Br)c1O | 3 | -6 | -9 | 0 | -4 | 97*
